This passage reports inhibition results from ChEMBL document CHEMBL1961873, “Compounds: GSK PKIS; Assays: Nanosyn kinase panel” (2012).

As a reminder, the inhibition is the relative decrease from the control value, in per cent.

The target of assay [1] is Mast/stem cell growth factor receptor Kit (Homo sapiens) (UniProt P10721). Conditions: at 1 µM.
Assay [2] has as its system Mast/stem cell growth factor receptor Kit (Homo sapiens), P10721 [D816V]. The conditions noted are these: at 0.1 µM.
Assay [3] shares this test system. Conditions: at 1 µM.
The subject of assay [4] is Mast/stem cell growth factor receptor Kit (Homo sapiens), P10721 [T670I]. The conditions noted are these: at 0.1 µM.
The test system is the same in assay [5]. The conditions noted are these: at 1 µM.
The subject of assay [6] is Mast/stem cell growth factor receptor Kit (Homo sapiens), P10721 [V560G]. Conditions: at 0.1 µM.
The test system is the same in assay [7]. The conditions noted are these: at 1 µM.
Assay [8] addresses Tyrosine-protein kinase Lck (Homo sapiens) (UniProt P06239). Conditions: at 0.1 µM.
The target is the same in assay [9]. Conditions: at 1 µM.
In assay [10] the target is Leukocyte tyrosine kinase receptor (Homo sapiens) (UniProt P29376). The conditions noted are these: at 0.1 µM.
Sequence of Leukocyte tyrosine kinase receptor (Homo sapiens) (P29376 whole entry): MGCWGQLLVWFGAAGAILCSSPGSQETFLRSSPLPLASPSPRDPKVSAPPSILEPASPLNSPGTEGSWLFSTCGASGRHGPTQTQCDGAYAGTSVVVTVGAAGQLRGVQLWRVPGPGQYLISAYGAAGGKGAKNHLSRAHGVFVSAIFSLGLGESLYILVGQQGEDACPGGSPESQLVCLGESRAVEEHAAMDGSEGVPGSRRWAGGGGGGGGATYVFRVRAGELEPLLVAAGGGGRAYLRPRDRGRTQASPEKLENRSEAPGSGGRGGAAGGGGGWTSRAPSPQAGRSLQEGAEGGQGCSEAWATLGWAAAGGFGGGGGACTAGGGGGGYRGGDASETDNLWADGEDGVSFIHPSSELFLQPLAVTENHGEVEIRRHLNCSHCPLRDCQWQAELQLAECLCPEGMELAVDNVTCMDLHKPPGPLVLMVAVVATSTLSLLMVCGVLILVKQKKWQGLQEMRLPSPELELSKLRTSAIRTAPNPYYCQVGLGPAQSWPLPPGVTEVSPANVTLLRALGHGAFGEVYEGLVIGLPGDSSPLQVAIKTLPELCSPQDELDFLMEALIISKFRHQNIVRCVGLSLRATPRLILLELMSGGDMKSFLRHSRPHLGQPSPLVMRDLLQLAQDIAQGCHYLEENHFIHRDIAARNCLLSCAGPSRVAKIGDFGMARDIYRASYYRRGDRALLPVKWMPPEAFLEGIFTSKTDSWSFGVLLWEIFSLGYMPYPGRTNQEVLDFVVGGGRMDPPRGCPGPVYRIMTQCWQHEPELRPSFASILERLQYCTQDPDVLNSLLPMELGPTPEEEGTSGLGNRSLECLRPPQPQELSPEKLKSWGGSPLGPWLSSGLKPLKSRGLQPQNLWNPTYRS
The target is the same in assay [11]. The conditions noted are these: at 1 µM.
The target in assay [12] is Tyrosine-protein kinase Lyn (Homo sapiens) (UniProt P07948). The conditions noted are these: at 0.1 µM.
Sequence of Tyrosine-protein kinase Lyn (Homo sapiens) (P07948 2-512 limits assumed): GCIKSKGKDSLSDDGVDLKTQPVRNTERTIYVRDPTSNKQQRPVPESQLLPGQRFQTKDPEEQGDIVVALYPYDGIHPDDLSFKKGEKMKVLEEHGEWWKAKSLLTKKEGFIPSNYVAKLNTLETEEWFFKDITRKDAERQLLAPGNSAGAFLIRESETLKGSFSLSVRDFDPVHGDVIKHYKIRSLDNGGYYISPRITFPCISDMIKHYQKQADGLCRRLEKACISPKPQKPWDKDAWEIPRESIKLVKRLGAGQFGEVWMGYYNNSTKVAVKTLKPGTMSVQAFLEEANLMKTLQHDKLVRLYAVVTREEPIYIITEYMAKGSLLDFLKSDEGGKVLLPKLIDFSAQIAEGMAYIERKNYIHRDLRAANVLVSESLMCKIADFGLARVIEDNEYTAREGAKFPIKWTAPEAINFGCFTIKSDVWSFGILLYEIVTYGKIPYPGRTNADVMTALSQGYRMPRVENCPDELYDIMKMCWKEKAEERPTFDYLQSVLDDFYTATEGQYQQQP
Assay [13] shares this target. Conditions: at 1 µM.
The target is the same in assay [14]. Conditions: at 0.1 µM. This is another data set of the same source.
For assay [15] the target is unchanged. The conditions noted are these: at 1 µM. This is another data set of the same source.
In assay [16] the target is T1, Tyrosine-protein kinase Mer (Homo sapiens) (UniProt Q12866).
T1 sequence (whole entry): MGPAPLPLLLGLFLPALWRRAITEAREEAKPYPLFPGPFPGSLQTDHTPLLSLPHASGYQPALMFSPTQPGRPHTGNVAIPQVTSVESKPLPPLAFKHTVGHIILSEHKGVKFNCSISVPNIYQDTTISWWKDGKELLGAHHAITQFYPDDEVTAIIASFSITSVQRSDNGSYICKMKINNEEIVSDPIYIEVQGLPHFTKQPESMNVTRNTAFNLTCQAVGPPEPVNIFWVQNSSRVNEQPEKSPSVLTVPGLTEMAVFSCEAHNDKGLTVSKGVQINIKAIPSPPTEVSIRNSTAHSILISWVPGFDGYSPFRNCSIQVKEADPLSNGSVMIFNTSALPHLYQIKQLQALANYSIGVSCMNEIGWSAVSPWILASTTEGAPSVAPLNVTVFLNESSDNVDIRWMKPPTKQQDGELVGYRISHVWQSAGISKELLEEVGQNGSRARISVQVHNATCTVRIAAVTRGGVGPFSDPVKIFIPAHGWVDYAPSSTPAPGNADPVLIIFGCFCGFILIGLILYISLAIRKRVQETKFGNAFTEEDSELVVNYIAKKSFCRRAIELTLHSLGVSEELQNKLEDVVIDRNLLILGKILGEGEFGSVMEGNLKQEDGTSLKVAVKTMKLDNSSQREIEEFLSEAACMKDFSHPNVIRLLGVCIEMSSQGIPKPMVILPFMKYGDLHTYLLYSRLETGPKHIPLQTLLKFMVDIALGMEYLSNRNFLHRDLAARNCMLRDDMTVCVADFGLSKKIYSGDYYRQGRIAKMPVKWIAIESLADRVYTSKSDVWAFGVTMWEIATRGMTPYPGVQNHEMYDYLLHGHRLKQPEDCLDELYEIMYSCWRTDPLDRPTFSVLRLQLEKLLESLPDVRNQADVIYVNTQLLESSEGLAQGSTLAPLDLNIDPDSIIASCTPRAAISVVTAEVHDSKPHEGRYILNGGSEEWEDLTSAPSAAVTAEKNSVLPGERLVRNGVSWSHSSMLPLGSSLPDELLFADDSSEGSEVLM
The conditions noted are these: at 0.1 µM.

The target in assay [17] is T1, Tyrosine-protein kinase Mer (Homo sapiens). Conditions: at 1 µM.
The target of assay [18] is Hepatocyte growth factor receptor (Homo sapiens) (UniProt P08581). The conditions noted are these: at 0.1 µM.
Sequence of Hepatocyte growth factor receptor (Homo sapiens) (P08581 whole entry): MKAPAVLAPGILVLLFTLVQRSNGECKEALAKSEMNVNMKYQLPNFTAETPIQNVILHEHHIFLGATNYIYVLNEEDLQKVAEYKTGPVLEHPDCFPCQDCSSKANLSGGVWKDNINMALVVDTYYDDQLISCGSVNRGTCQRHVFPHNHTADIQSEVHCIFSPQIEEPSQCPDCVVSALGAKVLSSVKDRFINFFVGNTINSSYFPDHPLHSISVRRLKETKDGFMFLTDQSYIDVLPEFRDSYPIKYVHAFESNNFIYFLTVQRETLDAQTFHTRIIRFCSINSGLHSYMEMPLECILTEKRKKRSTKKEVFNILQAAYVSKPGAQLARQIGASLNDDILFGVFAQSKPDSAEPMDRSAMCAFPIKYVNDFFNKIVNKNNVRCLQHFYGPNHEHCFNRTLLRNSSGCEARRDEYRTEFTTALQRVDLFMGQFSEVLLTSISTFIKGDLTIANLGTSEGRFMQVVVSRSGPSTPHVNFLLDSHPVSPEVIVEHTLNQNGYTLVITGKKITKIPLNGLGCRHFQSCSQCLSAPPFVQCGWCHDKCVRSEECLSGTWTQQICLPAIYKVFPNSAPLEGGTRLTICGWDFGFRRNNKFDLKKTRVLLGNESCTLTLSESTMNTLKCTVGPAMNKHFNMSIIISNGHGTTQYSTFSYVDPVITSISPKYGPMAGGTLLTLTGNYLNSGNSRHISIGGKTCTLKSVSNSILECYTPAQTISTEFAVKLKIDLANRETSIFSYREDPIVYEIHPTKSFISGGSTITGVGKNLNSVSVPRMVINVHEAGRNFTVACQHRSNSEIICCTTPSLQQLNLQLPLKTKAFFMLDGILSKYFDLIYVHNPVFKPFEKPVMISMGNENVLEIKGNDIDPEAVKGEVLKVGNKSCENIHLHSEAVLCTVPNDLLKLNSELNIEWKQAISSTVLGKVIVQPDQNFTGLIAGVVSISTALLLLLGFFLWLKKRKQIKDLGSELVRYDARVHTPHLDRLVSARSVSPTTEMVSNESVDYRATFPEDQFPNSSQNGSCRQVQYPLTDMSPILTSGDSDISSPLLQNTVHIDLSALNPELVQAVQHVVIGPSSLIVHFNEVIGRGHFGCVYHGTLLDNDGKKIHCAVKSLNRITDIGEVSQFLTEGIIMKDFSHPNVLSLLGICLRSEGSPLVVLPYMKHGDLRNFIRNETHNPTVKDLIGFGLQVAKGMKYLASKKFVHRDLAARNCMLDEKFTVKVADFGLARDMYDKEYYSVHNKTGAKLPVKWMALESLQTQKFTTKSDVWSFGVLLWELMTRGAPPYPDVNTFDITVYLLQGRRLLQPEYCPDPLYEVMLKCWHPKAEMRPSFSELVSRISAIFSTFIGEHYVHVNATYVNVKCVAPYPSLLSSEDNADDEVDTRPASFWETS
Assay [19] shares this target. Conditions: at 1 µM.
Assay [20] concerns the target T2, Muscle, skeletal receptor tyrosine-protein kinase (Homo sapiens) (UniProt O15146).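 Also: values are mean inhibition of MuSK from the GSK PKIS kinase screening panel.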
T2 sequence (whole entry): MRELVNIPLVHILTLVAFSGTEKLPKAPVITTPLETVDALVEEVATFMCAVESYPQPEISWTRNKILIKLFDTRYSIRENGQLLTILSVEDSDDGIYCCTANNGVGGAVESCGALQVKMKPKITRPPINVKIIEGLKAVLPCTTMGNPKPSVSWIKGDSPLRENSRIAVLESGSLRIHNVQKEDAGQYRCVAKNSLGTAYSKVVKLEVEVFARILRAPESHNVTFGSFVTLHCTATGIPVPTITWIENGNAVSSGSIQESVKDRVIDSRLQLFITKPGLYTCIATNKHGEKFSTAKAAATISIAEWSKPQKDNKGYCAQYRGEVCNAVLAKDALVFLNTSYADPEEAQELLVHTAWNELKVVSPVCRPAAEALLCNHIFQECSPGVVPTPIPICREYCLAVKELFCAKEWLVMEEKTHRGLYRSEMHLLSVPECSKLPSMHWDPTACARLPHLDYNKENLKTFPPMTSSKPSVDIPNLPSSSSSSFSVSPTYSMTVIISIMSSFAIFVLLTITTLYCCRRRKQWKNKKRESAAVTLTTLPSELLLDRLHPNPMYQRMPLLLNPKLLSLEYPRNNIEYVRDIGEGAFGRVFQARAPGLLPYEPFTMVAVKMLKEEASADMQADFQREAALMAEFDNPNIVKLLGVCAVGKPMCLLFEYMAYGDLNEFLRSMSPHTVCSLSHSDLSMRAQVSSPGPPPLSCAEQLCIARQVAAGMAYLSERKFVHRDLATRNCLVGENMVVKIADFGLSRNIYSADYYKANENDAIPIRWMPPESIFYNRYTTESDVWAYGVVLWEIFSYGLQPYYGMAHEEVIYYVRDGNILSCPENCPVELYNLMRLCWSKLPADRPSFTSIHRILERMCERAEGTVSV
The conditions noted are these: at 0.1 µM.

Sequence of Mast/stem cell growth factor receptor Kit (Homo sapiens) (P10721 whole entry): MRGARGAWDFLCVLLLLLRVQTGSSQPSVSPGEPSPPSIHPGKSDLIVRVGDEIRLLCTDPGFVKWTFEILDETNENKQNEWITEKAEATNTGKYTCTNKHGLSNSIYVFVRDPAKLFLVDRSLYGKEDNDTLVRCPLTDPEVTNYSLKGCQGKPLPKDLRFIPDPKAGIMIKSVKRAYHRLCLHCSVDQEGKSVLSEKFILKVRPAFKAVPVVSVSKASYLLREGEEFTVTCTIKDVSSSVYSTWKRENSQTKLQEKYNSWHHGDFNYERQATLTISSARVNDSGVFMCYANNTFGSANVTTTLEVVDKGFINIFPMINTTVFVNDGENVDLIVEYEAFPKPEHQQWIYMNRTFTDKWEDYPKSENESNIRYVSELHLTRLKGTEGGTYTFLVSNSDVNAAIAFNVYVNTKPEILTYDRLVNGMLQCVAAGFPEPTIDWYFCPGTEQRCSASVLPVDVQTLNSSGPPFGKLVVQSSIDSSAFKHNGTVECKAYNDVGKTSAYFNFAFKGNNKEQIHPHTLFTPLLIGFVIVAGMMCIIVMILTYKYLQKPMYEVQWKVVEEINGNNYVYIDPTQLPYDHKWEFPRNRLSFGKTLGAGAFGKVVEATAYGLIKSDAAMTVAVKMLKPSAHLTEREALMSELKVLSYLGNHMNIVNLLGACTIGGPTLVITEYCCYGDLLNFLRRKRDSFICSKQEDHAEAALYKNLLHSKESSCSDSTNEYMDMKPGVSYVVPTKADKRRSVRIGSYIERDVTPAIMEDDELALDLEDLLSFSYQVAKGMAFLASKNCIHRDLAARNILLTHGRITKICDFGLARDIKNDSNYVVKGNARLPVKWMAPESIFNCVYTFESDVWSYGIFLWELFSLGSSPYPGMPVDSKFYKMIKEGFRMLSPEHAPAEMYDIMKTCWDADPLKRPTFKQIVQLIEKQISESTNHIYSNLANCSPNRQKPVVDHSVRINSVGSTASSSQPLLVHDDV
Sequence of Mast/stem cell growth factor receptor Kit (Homo sapiens), P10721 [D816V] (P10721 whole entry D816V): as the sequence (P10721 whole entry) above, with D816V counted along it
Sequence of Mast/stem cell growth factor receptor Kit (Homo sapiens), P10721 [V560G] (P10721 whole entry V560G): as the sequence (P10721 whole entry) above, with V560G counted along it
Sequence of Tyrosine-protein kinase Lck (Homo sapiens) (P06239 2-509 limits assumed): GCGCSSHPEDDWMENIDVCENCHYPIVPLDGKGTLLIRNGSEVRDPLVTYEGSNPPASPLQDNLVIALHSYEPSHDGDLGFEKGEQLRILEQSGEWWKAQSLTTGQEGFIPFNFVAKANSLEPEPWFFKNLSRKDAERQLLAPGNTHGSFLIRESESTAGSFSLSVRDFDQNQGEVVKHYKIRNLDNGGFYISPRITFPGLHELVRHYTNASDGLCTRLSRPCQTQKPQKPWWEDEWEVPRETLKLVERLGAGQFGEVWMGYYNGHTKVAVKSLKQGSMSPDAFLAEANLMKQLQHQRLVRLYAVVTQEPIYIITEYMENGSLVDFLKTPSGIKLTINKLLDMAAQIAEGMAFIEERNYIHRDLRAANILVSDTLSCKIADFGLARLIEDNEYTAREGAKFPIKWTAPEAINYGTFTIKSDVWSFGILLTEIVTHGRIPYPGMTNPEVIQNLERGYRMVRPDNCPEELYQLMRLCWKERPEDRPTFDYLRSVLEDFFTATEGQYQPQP
Sequence of Mast/stem cell growth factor receptor Kit (Homo sapiens), P10721 [T670I] (P10721 whole entry T670I): as the sequence (P10721 whole entry) above, with T670I counted along it

Regarding `[O-][S+]1CCN(Cc2ccc(-c3ccc4ncnc(Nc5ccc(OCc6ccccc6)c(F)c5)c4c3)o2)CC1`, the inhibition was 3.42% in assay [1]; 2.25% in assay [2]; -1.53% in [3]; 0.34% in assay [4]; 1.07% in assay [5]; -2.07% in assay [6]. The inhibition was -2.71% in [7]; 1.81% in assay [8]; 7.89% in [9]; 2.21% in [10]; 3.33% in assay [11]; 2.19% in assay [12]. For the same molecule, the inhibition in [13] turned out to be 5.34%; in [14], 1.2%; in [15] it was 1.42%; in assay [16] it was 42.1%; in assay [17], 81.8%; in [18] it was 6.51%. For the same molecule, the inhibition is 0.93% in [19] and 1.44% in assay [20].

As for `COc1cc(C=NNc2ncnc3c2cnn3-c2ccccc2)ccc1O`, the inhibition in assay [1] was found to be 67%; in [2], 2.68%; in [3], 8.84%; in [4] it was 4.5%; in assay [5], 37.6%; in assay [6], 8.24%. The inhibition in assay [7] amounted to 12.3%; in [8] it was 19.4%; in [9], 63.9%; in assay [10] it was 2.19%; in [11], 6.55%; in assay [12], 17.1%. For the same molecule, the inhibition was 65.9% in assay [13]; 13.3% in [14]; 62.8% in [15]; 6.78% in assay [16]; 34.5% in assay [17]; 21.5% in assay [18]. Besides, the figures for the inhibition in [19] and in [20] were 88.6% and 7.87%, respectively.

Consider `COc1cc2c(cc1Nc1nc(N3CCc4ccccc43)c3cc[nH]c3n1)N(C(=O)CN(C)C)CC2`, for which the inhibition in [1] turned out to be 5.18%; in assay [2], 3.89%; in [3], 5.06%; in [4] it was 1.21%; in [5] it was 4.61%; in assay [6] it was 0.64%. Besides, the inhibition in assay [7] turned out to be 1.28%; in assay [8], 1.15%; in assay [9], 6%; in [10], 75.9%; in [11], 89.9%; in [12] it was 1.75%. Also, the inhibition was 1.39% in [13]; 0.29% in assay [14]; 1.23% in assay [15]; 1.28% in assay [16]; 0.11% in assay [17]; 2.24% in assay [18]. Further, the inhibition was -6.58% in assay [19] and -0.85% in assay [20].

As for `COc1ccc(-c2nn3ncccc3c2-c2ccnc(Nc3ccc(Cl)c(C(F)(F)F)c3)n2)cc1`, the inhibition in assay [1] was 8.96%; in assay [2], 0.87%; in assay [3] it was 4.92%; in assay [4], -0.64%; in [5], 1.14%; in assay [6], 0.89%. Besides, the inhibition in assay [7] was -0.17%; in assay [8], -0.04%; in assay [9], 5.83%; in assay [10] it was 2.25%; in [11] it was 2.96%; in assay [12], 2.95%. The inhibition amounted to 7.79% in assay [13]; 2.39% in assay [14]; 7.64% in [15]; 0.1% in assay [16]; 0.41% in assay [17]; 7.55% in [18]. The inhibition in [19] turned out to be 4.08%; in [20], 2.01%.

`Cc1cc(O)cc(C)c1/C=C/c1cncc(-c2nn[nH]n2)c1`: the inhibition in [1] is 65.5%; in assay [2], 5.64%; in assay [3], 3.74%; in assay [4], 1.04%; in assay [5] it was 3.66%; in assay [6], -0.1%. The inhibition in assay [7] worked out at 22.1%; in [8], 1.97%; in assay [9] it was 42.5%; in [10], 6.07%; in assay [11] it was 27.8%; in assay [12], 21.9%. Further, the inhibition is 78.4% in [13]; 17% in assay [14]; 73.9% in [15]; 2.28% in assay [16]; 5.61% in [17]; 3.29% in assay [18]. Further, the inhibition stood at 8.95% in [19] and 2.58% in [20].

On to `COc1cc2ncn(-c3cc(O[C@@H](C)c4ccccc4Cl)c(C(N)=O)s3)c2cc1OC`, for which the inhibition in assay [1] came out at 11.9%; in [2], 3.28%; in assay [3] it was 6.34%; in assay [4], 3.02%; in [5], 5.54%; in [6] it was 4.09%. For the same molecule, the inhibition in [7] was determined as 3.09%; in [8], 4.64%; in assay [9], 19.6%; in [10] it was 3.53%; in assay [11], 4.56%; in [12], 6.39%. Also, the inhibition was 28.6% in [13]; 4.74% in [14]; 22% in [15]; 4.25% in assay [16]; 10.3% in assay [17]; 4.76% in assay [18]. Further, the inhibition in assay [19] worked out at 3.23%; in assay [20], 2.77%.

As for `COc1ccc(COc2ccc(Cc3cnc(N)nc3N)cc2OC)cc1`, the inhibition in assay [1] is 7.39%; in assay [2], -2.58%; in [3], -2.51%; in [4], -2.93%; in assay [5], -3.14%; in assay [6] it was 5.62%. In addition, the inhibition in [7] is 8.16%; in assay [8] it was 0.03%; in assay [9], 2.78%; in [10], -1.03%; in assay [11] it was -0.41%; in assay [12], 0.58%. Moreover, the inhibition in [13] turned out to be 0.33%; in [14], 0.18%; in [15], 2.08%; in [16] it was 2.31%; in assay [17] it was 3.48%; in [18] it was 2.14%. In addition, the inhibition is 5.98% in assay [19] and 4.72% in assay [20].
